ClpP mod – qHTS Assay for Activators of ClpP | 1.9% of 340,000 active | Potency, µM (titrated, usually from 57.5 µM) | ATP-dependent Clp protease proteolytic subunit (Bacillus subtilis (strain 168)), P80244 | purified B. subtilis ClpP, FRET peptide cleavage, 20 min; active = well fitted falling curve with a large enough effect; inconclusive = small, poorly fitted or top-dose-only effect; inactive = no such curve, though single readings can be large or run the other way; also: the source files actives as falling curves though it sought activators and does not explain the sign; nearly all actives have a fitted effect of over 65% in size
Target sequence (P80244 whole entry, looked up): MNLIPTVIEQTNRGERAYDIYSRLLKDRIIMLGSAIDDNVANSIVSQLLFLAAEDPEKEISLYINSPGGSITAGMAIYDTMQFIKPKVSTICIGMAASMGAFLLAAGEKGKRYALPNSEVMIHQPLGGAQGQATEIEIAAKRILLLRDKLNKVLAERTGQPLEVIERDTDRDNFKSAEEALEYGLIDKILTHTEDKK
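Buffer: 100 mM Tris/HCl pH8, 100 mM KCl, 0.05% low protease BSA, 2.5% glycerol, 0.01% Tween-20. ClpP 10 microg/mL final; 20 min RT; delta FRET normalized to ADEP and DMSO controls.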
IL1B secr inh – blocks inflammasome-driven IL-1 beta release; 4.7% of 360,000 active; THP-1 LPS/ATP IL-1B secretion, AlphaLISA, 16 h; hits give low values; activity change, % at 57.5 µM; in the data active = activity change below about -50%; inconclusive = mostly about -30% to -49%
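THP-1 cells pretreated 1 hr with compounds (up to 57.5 uM final), then stimulated with LPS (250 ng/mL final) plus ATP (1.25 mM final); secreted IL-1B measured by AlphaLISA after 16 hr, decreased signal indicating inhibition.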
TDP1 cell noCPT – qHTS for Inhibitors of human tyrosyl-DNA phosphodiesterase 1 (TDP1): qHTS in cells in absence of CPT; DT40 Tdp1-/- hTDP1 cells, no CPT, ATP luminescence, 48 h; Potency, µM (series often up to 46.2 µM), usual class: inhibitors; 15% of 420,000 active; AID 686978, 2013; also: nearly all actives have a fitted effect of over 55% in size
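Growth kinetics read by CellTiter-Glo luminescence after ≥48 hr at 37 °C. Cells: DT40 Tdp1-/- stably carrying human TDP1, 400 per well, compound exposure in the absence of CPT (DMSO vehicle).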
D3 antag – D3 dopamine receptor (human) antagonism | 2.5% of 360,000 active | AID 652054 | max response, negative = inhibition, % | D3R cells, DiscoveRx beta-arrestin luminescence, antagonist mode; hits give low values | P35462; in the data active = max response below about -50%; inconclusive = no clear call, values can overlap the other calls
Target sequence (P35462 whole entry, looked up): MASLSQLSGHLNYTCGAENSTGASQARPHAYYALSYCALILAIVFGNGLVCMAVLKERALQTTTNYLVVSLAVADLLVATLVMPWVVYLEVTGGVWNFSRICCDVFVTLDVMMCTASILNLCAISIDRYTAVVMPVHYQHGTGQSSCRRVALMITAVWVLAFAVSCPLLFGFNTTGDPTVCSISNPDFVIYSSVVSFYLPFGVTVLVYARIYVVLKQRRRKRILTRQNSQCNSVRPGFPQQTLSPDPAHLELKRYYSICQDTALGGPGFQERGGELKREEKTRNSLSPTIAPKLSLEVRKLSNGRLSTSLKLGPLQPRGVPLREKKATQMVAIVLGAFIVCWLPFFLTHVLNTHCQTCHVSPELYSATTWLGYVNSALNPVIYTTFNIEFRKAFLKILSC
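Cells expressing the human receptor were seeded at 1500 cells/well, incubated overnight at 37 degrees C in 5% CO2, then exposed to library compounds with dopamine controls for 90 minutes at 37 degrees C before luminescent detection.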
D3 ag – agonists of human D3 dopamine receptor; D3R DiscoveRx beta-arrestin cells, luminescence, 90 min; AID 652048; max activation, %; 0.58% of 410,000 active; in the data active = max activation above about 30%
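Agonist-mode cell screen: cells plated at 1500/well and incubated overnight at 37 °C, then exposed to library compounds for 90 min at 37 °C. Detection reagent was added for 30–60 min at room temperature, and luminescence was read.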
DT40 TDP1 CPT – DT40-hTDP1 cell growth loss with CPT. chicken DT40 Tdp1-/-;hTDP1 cells + 20 nM CPT, ATP luminescence, 48 h. Potency, µM (series often up to 46.2 µM), usual class: inhibitors. 12% of 420,000 active. AID 686979; also: nearly all actives have a fitted effect of over 55% in size
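Chicken DT40 Tdp1-/- cells stably complemented with human TDP1 were seeded at 400 cells/well in medium containing 20 nM camptothecin, exposed to pin-transferred compounds, and grown at 37 °C for at least 48 hr. Viability was read as ATP luminescence.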
Each line names hits and unclear results; the compound was inactive in the other large screens; ! = not confirmed by another sample. The list is not random: actives were taken first. Their share in the collection is about 21%. Unless noted, calls follow the shape of the dose curve; as a rule, active = well fitted inhibition curve with a large enough effect; inconclusive = small, poorly fitted or top-dose-only effect; inactive = flat fitted curve, though single readings scatter.

CC(C)(C)c1ccc(C(=O)Nc2ccc(C=C(C#N)C#N)cc2)cc1	TDP1 cell noCPT 11.6µM, DT40 TDP1 CPT 16.4µM
COc1ccc(NS(=O)(=O)c2ccc3c(c2)CCN3C(=O)C2CC2)cc1OC	TDP1 cell noCPT 5.17µM, DT40 TDP1 CPT 8.2µM (no result: IL1B secr inh, D3 antag)
CC1(C(=O)NS(=O)(=O)c2cccc(Cl)c2)CCN1C(=O)CCc1cccs1 (configuration not stated)	none
Cc1cccc(Cn2nnc(C(=O)Nc3cc(C)ccc3C)c2N)c1	TDP1 cell noCPT 18µM, DT40 TDP1 CPT 29µM (no result: IL1B secr inh, D3 antag)
OCCN1CCN(Cc2ccc3c(c2)CN(Cc2cccn2-c2ccccn2)CCO3)CC1	none (no result: ClpP mod, IL1B secr inh, D3 antag, D3 ag)
Cc1ccccc1CCNC(=O)C1CCC(=O)N(CCc2cccc(F)c2)C1 (configuration not stated)	TDP1 cell noCPT inconclusive, DT40 TDP1 CPT inconclusive
O=C(O)CSc1nc2ccccc2c(=O)[nH]1	none
C=CCSc1nnc(-c2ccccc2N=Cc2c(C)[nH]n(-c3ccccc3)c2=O)c(=O)[nH]1	TDP1 cell noCPT inconclusive, DT40 TDP1 CPT inconclusive
Cc1cccc(N(C)C(=O)CCNS(=O)(=O)c2ccc3c(c2)CCN3C(=O)C2CC2)c1	TDP1 cell noCPT 20.6µM, DT40 TDP1 CPT 16.4µM (no result: IL1B secr inh, D3 antag)
CCCSc1nc(-c2ccccc2)[nH]c1S(=O)(=O)c1ccc(C)cc1	TDP1 cell noCPT 18µM, DT40 TDP1 CPT inconclusive (no result: IL1B secr inh, D3 antag)
C=CC[n+]1c(-c2ccc(OC)c(OC)c2)csc1NNC(=O)Nc1ccccc1	IL1B secr inh -75, TDP1 cell noCPT 6.5µM, DT40 TDP1 CPT 7.3µM
Cc1ccc(N(CC(=O)NCc2ccccc2)S(=O)(=O)c2c(C)noc2C)cc1	TDP1 cell noCPT inconclusive (no result: ClpP mod)
CN(C)c1ccc(/C=C/c2ccnc3ccc(O)cc23)cc1	TDP1 cell noCPT inconclusive, DT40 TDP1 CPT inconclusive (no result: IL1B secr inh, D3 antag, D3 ag)
COc1ccccc1N(CC(=O)NCCSCc1ccc(Cl)cc1)S(C)(=O)=O	TDP1 cell noCPT 23µM!, DT40 TDP1 CPT 21µM
Cc1c(C(=O)Nc2ccncc2)oc2ccccc12	TDP1 cell noCPT 20.6µM, D3 ag 51.6, DT40 TDP1 CPT 20.6µM
CC(C)Sc1nc(N2CCOCC2)c2c(c1C#N)CC(C)(C)N(C)C2	TDP1 cell noCPT 16µM, DT40 TDP1 CPT 18µM
COc1ccc(C)cc1NC(=O)c1nnn(CC(=O)Nc2c(C)cccc2C)c1N	none (no result: IL1B secr inh, D3 antag)
COc1ccc(Cc2noc(CN3CCCN(Cc4ccc(F)cc4)CC3)n2)cc1OC	TDP1 cell noCPT inconclusive (no result: ClpP mod)
O=C(CCC1N=C2c3ccccc3N=C(SCc3ccc(F)cc3)N2C1=O)NCc1ccc(F)cc1 (configuration not stated)	TDP1 cell noCPT inconclusive, DT40 TDP1 CPT inconclusive (no result: IL1B secr inh, D3 antag)
CC(C)CC(=O)Nc1nnc(SCc2cc(=O)n3ccccc3n2)s1	TDP1 cell noCPT inconclusive, DT40 TDP1 CPT inconclusive (no result: IL1B secr inh, D3 antag)
CC(=O)Nc1ccc(NC2=CC(=O)c3ccccc3C2=O)cc1	none (no result: ClpP mod)
CCN(CC(=O)Nc1ccccc1OC)CC(=O)Nc1ccccc1-c1ccccc1	TDP1 cell noCPT 9.2µM, DT40 TDP1 CPT 7.3µM (no result: ClpP mod)
CCOc1ccc(OCCC(=O)N2CCN(S(=O)(=O)c3ccc(OCC)cc3)CC2)cc1	none
CN1C(=O)c2cccc(NC(=O)C3CCCCC3)c2C1=O	none
O=C(CCCCCn1c(=S)[nH]c2cc3c(cc2c1=O)OCO3)N1CCN(C2CCCCC2)CC1	IL1B secr inh -73.7, TDP1 cell noCPT inconclusive, DT40 TDP1 CPT inconclusive
COC(=O)c1ccc[n+](CCc2c[nH]c3ccccc23)c1	D3 antag inconclusive
COc1ccc(C(CC(=O)N2CCCC2)c2c(OC)cc(OC)c3c(-c4ccccc4)cc(=O)oc23)cc1 (configuration not stated)	TDP1 cell noCPT 16µM, DT40 TDP1 CPT inconclusive
O=C(Nc1cc(Cl)ccc1Cl)C1Cc2ccccc2O/C1=N\O (configuration not stated)	IL1B secr inh inconclusive (no result: ClpP mod)
CCCCCCCCN1C(=O)[C@H](CC(=O)NCc2ccc(OC)c(OC)c2)C[C@@]2(C(=O)OC)CCCCC=C12	IL1B secr inh -58.2, TDP1 cell noCPT 20.6µM, DT40 TDP1 CPT inconclusive
O=C(NCC(O)c1ccc([N+](=O)[O-])cc1)C(c1ccccc1)c1ccccc1 (configuration not stated)	TDP1 cell noCPT inconclusive, DT40 TDP1 CPT inconclusive (no result: ClpP mod)
CCNC(=O)c1c(NC(C)=O)sc2c1CCCC2	none
COc1ccc(C(C)=O)cc1COC(=O)c1ccc2c(c1)OCO2	none
CCc1c(-c2cccc(Cl)c2)ncn1Cc1cccc(-c2ccccc2)c1	IL1B secr inh inconclusive, TDP1 cell noCPT inconclusive, DT40 TDP1 CPT inconclusive
CC(=O)Nc1ccc(S(=O)(=O)Nc2c(C)n(C)n(-c3ccccc3)c2=O)cc1	none
CCc1ccc(-n2c(CSc3nnnn3-c3ccccc3)nc3ccccc3c2=O)cc1	TDP1 cell noCPT 18µM, DT40 TDP1 CPT inconclusive
CCC(C)NCCOCCOc1cc(C)c(Cl)c(C)c1 (configuration not stated)	IL1B secr inh inconclusive, TDP1 cell noCPT 15µM, D3 antag inconclusive, DT40 TDP1 CPT 26µM (no result: ClpP mod)
O=[N+]([O-])c1cc(F)c2cccnc2c1O	TDP1 cell noCPT 7.3µM, DT40 TDP1 CPT 9.2µM
O=C(c1cnn2c(C(F)(F)F)cc(-c3ccc4c(c3)OCO4)nc12)N1CCCCC1	IL1B secr inh inconclusive, DT40 TDP1 CPT inconclusive
CCC(C)(NC=O)C(=O)Nc1c(C)cccc1C (configuration not stated)	none
COc1ccc(-c2cc(C)no2)cc1S(=O)(=O)NCCCN1CCN(c2ccccc2)CC1	TDP1 cell noCPT 23µM, D3 antag -58, DT40 TDP1 CPT inconclusive
Cc1ccc(Cc2c(-c3ccco3)nc3ccc(C)cn23)cc1	TDP1 cell noCPT 13µM, DT40 TDP1 CPT 16µM
CCCCc1ccc(Nc2nc(N3CCOCC3)nc(N3CCOCC3)n2)cc1	TDP1 cell noCPT inconclusive, DT40 TDP1 CPT inconclusive
C=CCNc1nc(Nc2ccc(-c3nc4ccccc4o3)cc2)nc(N2CCOCC2)n1	TDP1 cell noCPT 26µM, D3 ag 33, DT40 TDP1 CPT 29µM
CCCC(=O)N/C(N)=N/c1nc(C)c2ccccc2n1	IL1B secr inh -85.2, TDP1 cell noCPT 16.4µM, DT40 TDP1 CPT inconclusive (no result: ClpP mod)
SCc1nc2ccccc2[nH]1	TDP1 cell noCPT 10µM, DT40 TDP1 CPT inconclusive (no result: IL1B secr inh, D3 antag, D3 ag)
Cc1ccc(C)c(CN2C(=O)c3ccccc3S(=O)c3ccc(C(=O)N4CCC(C)CC4)cc32)c1 (configuration not stated)	TDP1 cell noCPT 23µM, DT40 TDP1 CPT inconclusive (no result: IL1B secr inh, D3 antag)
CCCOc1ccc(Oc2nc(NC)nc(N3CCOCC3)n2)nn1	DT40 TDP1 CPT inconclusive (no result: IL1B secr inh, D3 antag)
O=C(/C=C/c1cccc([N+](=O)[O-])c1)c1ccc2c(c1)OCCO2	TDP1 cell noCPT 18µM, DT40 TDP1 CPT inconclusive
CCCCSc1nc(C)cc(C)c1S(=O)(=O)c1ccccc1C	TDP1 cell noCPT inconclusive, DT40 TDP1 CPT 18µM

Bioassay records deposited in PubChem BioAssay by National Center for Advancing Translational Sciences (NCATS).
